# Results as given in PubChem BioAssay AID1159580 (chemical genetic matrix, 2015).
# Screen size: about 5,500 compounds; about 2,000 (36%) were called active. Inconclusive results (about 18%) are left out. The list shows a part of the results. Unmarked numbers belong to inactive results. Cut-off read from the data, not from the text of the source: active = normalized growth mostly below about 0.91 (no sharp cut-off); inconclusive = no clear call, values can overlap the other calls; inactive = mostly above about 0.92.
# Assay: chemical genetic growth profiling, strain panel (AID 1159580);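 note: tested at 20 µM; growth read once vehicle control cultures reached saturation at 30 °C; 1 = growth at the plate median or of vehicle wells; lower values mean less growth of the strain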
# Conditions: growth OD
smiles,measurement,setting,value
O=C(O)CCOc1ccc(Cl)cc1,normalized growth,"S. cerevisiae deletion strains, locus YAL013W, strain DEP1, stronger effect = lower value",0.956
same,normalized growth,"S. cerevisiae deletion strains, locus YBR229C, strain ROT2, stronger effect = lower value",0.795 (active)
same,normalized growth,"S. cerevisiae deletion strains, locus YCL061C, strain MRC1, stronger effect = lower value",0.825 (active)
same,normalized growth,"S. cerevisiae deletion strains, locus YDL101C, strain DUN1, stronger effect = lower value",0.901
same,normalized growth,"S. cerevisiae deletion strains, locus YDL134C, strain PPH21, stronger effect = lower value",1
same,normalized growth,"S. cerevisiae deletion strains, locus YEL061C, strain CIN8, stronger effect = lower value",0.999
same,normalized growth,"S. cerevisiae deletion strains, locus YGR078C, strain PAC10, stronger effect = lower value",0.753 (active)
same,normalized growth,"S. cerevisiae deletion strains, locus YHR030C, strain SLT2, stronger effect = lower value",1.01
same,normalized growth,"S. cerevisiae deletion strains, locus YHR087W, strain rtc3, stronger effect = lower value",0.729 (active)
same,normalized growth,"S. cerevisiae deletion strains, locus YJL187C, strain SWE1, stronger effect = lower value",0.837 (active)
same,normalized growth,"S. cerevisiae deletion strains, locus YJR043C, strain POL32, stronger effect = lower value",0.913 (active)
same,normalized growth,"S. cerevisiae deletion strains, locus YJR075W, strain HOC1, stronger effect = lower value",0.64 (active)
same,normalized growth,"S. cerevisiae deletion strains, locus YKL190W, strain CNB1, stronger effect = lower value",1
same,normalized growth,"S. cerevisiae deletion strains, locus YLR039C, strain RIC1, stronger effect = lower value",0.979
same,normalized growth,"S. cerevisiae deletion strains, locus YLR058C, strain SHM2 (second series), stronger effect = lower value",0.904 (active)
same,normalized growth,"S. cerevisiae deletion strains, locus YLR085C, strain ARP6, stronger effect = lower value",1
same,normalized growth,"S. cerevisiae deletion strains, locus YLR262C, strain YPT6, stronger effect = lower value",0.993
same,normalized growth,"S. cerevisiae deletion strains, locus YML094W, strain GIM5, stronger effect = lower value",1.01
same,normalized growth,"S. cerevisiae deletion strains, locus YMR219W, strain ESC1, stronger effect = lower value",0.838 (active)
same,normalized growth,"S. cerevisiae deletion strains, locus YMR263W, strain SAP30, stronger effect = lower value",0.859 (active)
same,normalized growth,"S. cerevisiae deletion strains, locus YMR307W, strain GAS1, stronger effect = lower value",0.895
same,normalized growth,"S. cerevisiae deletion strains, locus YNL153C, strain GIM3, stronger effect = lower value",0.793 (active)
same,normalized growth,"S. cerevisiae deletion strains, locus YNL298W, strain CLA4 (second series), stronger effect = lower value",1.03
same,normalized growth,"S. cerevisiae deletion strains, locus YNL322C, strain KRE1, stronger effect = lower value",0.9 (active)
same,normalized growth,"S. cerevisiae deletion strains, locus YNR030W, strain Alg12, stronger effect = lower value",1
same,normalized growth,"S. cerevisiae deletion strains, locus YPL055C, strain LGE1, stronger effect = lower value",0.763 (active)
same,normalized growth,"S. cerevisiae deletion strains, locus YPL241C, strain CIN2, stronger effect = lower value",0.954
same,normalized growth,"S. cerevisiae deletion strains, locus YPR135W, strain CTF4, stronger effect = lower value",1.11
same,normalized growth,"S. cerevisiae strains, strain wild type, stronger effect = lower value",1.01
